# From PubChem BioAssay (EPA / NIEHS)
# Results filed as inconclusive are left out. Calls of active or inactive are those of the source. Rule for the calls: active = hit-call score of the fitted dose curve at least 0.9, where 1 is the maximum; inconclusive = response in the unintended direction; inactive = score below 0.9.
# Read-out: Cytochrome P450 2C19 (Homo sapiens) (UniProt P33261)
# Assay: CLD_CYP2C19_24hr: CellzDirect (CLD) Gene Expression Assay for xenobiotic metabolism (CYP2C19) at 24 hours (AID 2283687);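 note: activity means mRNA induction above DMSO vehicle baseline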
# Method: CLD_24hr is a cell-based, multiplexed-readout assay that uses hepatocyte, a human liver primary cell, with measurements taken at 24 hours after chemical dosing in a 96-well plate.CLD_CYP2C19_24hr is one of 16 assay component(s) measured or calculated from the CLD_24hr assay. It is designed to make measurements of mRNA induction, a form of inducible reporter, as detected with chemiluminescence signals by Quantitative Nuclease Protection Assay (qNPA) technology.Data from the assay component CLD_CYP2C19_24hr was analyzed at the endpoint, CLD_CYP2C19_24hr, in the positive analysis fitting direction relative to DMSO as the negative control and baseline of activity. Using a type of inducible reporter, gain-of-signal activity can be used to understand changes in the reporter gene as they relate to the gene CYP2C19. Furthermore, this assay endpoint can be referred to as a primary readout. To generalize the intended target to other relatable targets, this assay endpoint is annotated to the cyp intended target family, where subfamily is xenobiotic metabolism.
# Human hepatocyte cultures were treated daily for two consecutive days with fresh dosing solutions containing appropriate concentrations of the 320 ToxCast chemicals (chemical identities were blinded to CellzDirect and other ToxCast collaborators), vehicle control (0.2% DMSO), and positive control inducers as summarized in Table 1. Due to the large number of treatment groups and chemicals examined, the ToxCast chemicals were divided into two groups (spanning two independent cultures of hepatocytes from separate donor preparations (Hu778: ToxCast plates 1 and 2; Hu776: ToxCast plates 3 and 4). Each preparation of human hepatocyte cultures was treated with respective vehicle control, medium only control, set of six positive controls/reference chemicals for the five hepatic receptor pathways, and a subset of eight of the ToxCast chemicals (indoxacarb, pyrithiobac-sodium, norflurazon, cyhalofop-butyl, methomyl, thiram, acetochlor, and propiconazole). These replicate data, coupled with internal replicates designed within the blinded ToxCast chemical library, provided additional data to evaluate interindividual differences between hepatocyte preparations and their potential impact on chemical profiles.Cell morphology and integrity were evaluated using phase-contrast microscopy as an indicator of hepatocyte cell health (Tyson & Green, 1987). Cultures for each treatment group (i.e., media, vehicle [0.2% DMSO], positive control inducers [multiple concentrations], and the ToxCast chemicals [multiple concentrations]) were observed and cell morphology was assessed relative to vehicle control cultures at each harvest time point (0, 6, 24, or 48 h). […] Images were evaluated at the conclusion of the study to assess changes in cell integrity and account for the effects of chemical exposure on uncharacteristic changes in concentration-dependent gene expression profiles. The results from these determinations of apparent cytotoxicity were annotated (yes/no) alongside the corresponding qNPA data for reference.At the conclusion of each treatment period, hepatocyte cultures (96-well) were washed with 1 volume of HBSS, lysed by addition of 25 ul ArrayPlate lysis buffer (HTG, Tucson, AZ), and 70 ul/well of Denaturation Oil, denatured by incubation at 95C for 10 min, and frozen at approximately -70C until analysis by nuclease protection assay (qNPA) (Roberts et al., 2007). For qNPA analysis, cell lysates were thawed at 50C for approximately 30 min, qNPA probes were added, and samples were incubated at 95C for 10 min to begin the detection process by denaturing the target RNA, dissociating the duplexes and secondary structure hybridization. At the conclusion of the hybridization period, S1 nuclease reagent was added to each sample to digest all nonprotected nucleotides at 50C for 60-90 min. […]
# Cytochrome P450 2C19 (Homo sapiens), sequence (P33261 whole entry, looked up): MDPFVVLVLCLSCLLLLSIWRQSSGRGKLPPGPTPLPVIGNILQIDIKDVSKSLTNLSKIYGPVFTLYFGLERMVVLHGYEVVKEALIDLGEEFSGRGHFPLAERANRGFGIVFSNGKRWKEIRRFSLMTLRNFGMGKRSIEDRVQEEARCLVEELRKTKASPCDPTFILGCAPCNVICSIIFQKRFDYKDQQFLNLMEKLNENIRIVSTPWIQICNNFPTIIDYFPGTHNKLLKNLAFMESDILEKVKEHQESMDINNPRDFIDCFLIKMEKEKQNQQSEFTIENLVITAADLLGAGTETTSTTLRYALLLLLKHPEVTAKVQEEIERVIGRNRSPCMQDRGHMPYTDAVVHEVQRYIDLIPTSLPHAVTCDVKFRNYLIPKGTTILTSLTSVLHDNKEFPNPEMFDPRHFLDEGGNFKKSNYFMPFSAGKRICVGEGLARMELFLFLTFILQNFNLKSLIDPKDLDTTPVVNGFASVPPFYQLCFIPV
row,SMILES,outcome
1,CCOC(=O)NCCOc1ccc(Oc2ccccc2)cc1,inactive
2,COc1nc(C)nc(NC(=O)NS(=O)(=O)c2ccccc2OCCCl)n1,inactive
3,COC(=O)CSc1cc(N=c2sc(=O)n3n2CCCC3)c(F)cc1Cl,inactive
4,CCCN(CCC)C(=O)SCC,inactive
5,COC(=O)c1ccccc1S(=O)(=O)NC(=O)Nc1nc(OC(F)F)cc(OC(F)F)n1,inactive
6,C#CCOC(=O)[C@@H](C)Oc1ccc(Oc2ncc(Cl)cc2F)cc1,inactive
7,CCSC(=O)N(CC(C)C)CC(C)C,inactive
8,COC(=O)c1ccc(CNS(C)(=O)=O)cc1S(=O)(=O)NC(=O)Nc1nc(OC)cc(OC)n1,inactive
9,Cc1nn(C)c(Oc2ccccc2)c1C=NOCc1ccc(C(=O)OC(C)(C)C)cc1,inactive
10,CCN(CC)C(=O)c1cccc(C)c1,inactive
11,CC1(C)C(C=C(Cl)Cl)C1C(=O)OCc1cccc(Oc2ccccc2)c1 (centres undefined),inactive
12,COC(=O)c1ccccc1C(=O)O,inactive
13,CSC(=O)c1cccc2nnsc12,inactive
14,CCOC(=O)C(C)Oc1ccc(Oc2nc3ccc(Cl)cc3o2)cc1 (centres undefined),inactive
15,CC(C)(c1ccc(O)cc1)c1ccc(O)cc1,inactive
16,Oc1ccc(C(c2ccc(O)cc2)C(Cl)(Cl)Cl)cc1,inactive
17,COC(=O)c1ccc(I)cc1S(=O)(=O)NC(=O)Nc1nc(C)nc(OC)n1,inactive
18,S=C(S)NCCNC(=S)S.[Mn+2].[S-]C([S-])=NCCN=C([S-])[S-].[Zn+2],inactive
19,CCCOC(=O)c1ccc(C(=O)OCCC)nc1,inactive
20,COc1c(Cl)ccc(Cl)c1C(=O)O,inactive
21,c1ccc(Nc2ccccc2)cc1,inactive
22,CCCCOC(=O)C(C)Oc1ccc(Oc2ccc(C(F)(F)F)cn2)cc1 (centres undefined),inactive
23,CCOC(=O)COc1cc(-n2ncc(C(F)(F)F)c(C)c2=O)c(F)cc1Cl,inactive
24,CCC(C)OC(=O)N1CCCCC1CCO (centres undefined),inactive
